# Source: the supplement of paper PMC6089552
# Screen size: about 3,200 compounds; about 300 (9.4%) showed activity. The full list was thinned out, with actives kept by preference. Values without a mark were called inactive.
# System: A673/TR/shEF
# Experiment: cell viability (LOESS-normalised, relative to median of negative controls) (log2 ratio); higher = more viable cells (less compound effect), active = hit call of the paper (over 3 MAD below the median)
# Settings: treatment time: 72 h
# Summary of the method: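 Viability of A673/TR/shEF Ewing sarcoma cells was determined by CellTiter-Glo luminescence. The cells, at 1,500 per well in 384-well plates, were grown with or without doxycycline from 24 h before compound addition to switch on EWS-FLI1 shRNA knockdown, then exposed for three days to library compounds at two or more concentrations or to DMSO controls. Signals were LOESS-corrected plate by plate, normalised to the negative-control median and log2-transformed.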
# [1] = 0.25 µM, library screen: screen1, EWS-FLI1 expression: high (no doxycycline)
# [2] = 0.25 µM, library screen: screen1, EWS-FLI1 expression: low (doxycycline-induced shRNA knockdown)
# [3] = 2.5 µM, library screen: screen1, EWS-FLI1 expression: high (no doxycycline)
# [4] = 2.5 µM, library screen: screen1, EWS-FLI1 expression: low (doxycycline-induced shRNA knockdown)
# [5] = 0.25 µM, library screen: screen2, EWS-FLI1 expression: high (no doxycycline)
# [6] = 0.25 µM, library screen: screen2, EWS-FLI1 expression: low (doxycycline-induced shRNA knockdown)
# [7] = 2.5 µM, library screen: screen2, EWS-FLI1 expression: high (no doxycycline)
# [8] = 2.5 µM, library screen: screen2, EWS-FLI1 expression: low (doxycycline-induced shRNA knockdown)
smiles,measurement,setting,value
C=C[C@H]1CN2CC[C@H]1C[C@@H]2[C@@H](OC(=O)OCC)c1ccnc2ccc(OC)cc12,cell viability (log2),[1],0.12
same,cell viability (log2),[2],0.082
same,cell viability (log2),[3],0.173
same,cell viability (log2),[4],0.169
Brc1ccc(CN2CCNCC2)cc1,cell viability (log2),[1],0.0414
same,cell viability (log2),[2],0.121
same,cell viability (log2),[3],0.0626
same,cell viability (log2),[4],0.0805
C[C@@H](N)[C@@H](O)c1ccccc1,cell viability (log2),[1],0.199
same,cell viability (log2),[2],0.05
same,cell viability (log2),[3],0.0838
same,cell viability (log2),[4],0.0342
O=C(O)COc1ccc(Cl)cc1Cl,cell viability (log2),[1],0.0733
same,cell viability (log2),[2],0.0542
same,cell viability (log2),[3],0.0257
same,cell viability (log2),[4],0.121
Oc1ccc2c3c1O[C@H]1c4oc5ccccc5c4C[C@@]4(O)C(C2)N(CC2CC2)CCC314 (some centres undefined),cell viability (log2),[5],0.123
same,cell viability (log2),[6],0.122
same,cell viability (log2),[7],0.0412
same,cell viability (log2),[8],0.065
CC(C)(C)c1o[nH]c(=O)c1CC(N)C(=O)O (centres undefined),cell viability (log2),[5],0.0947
same,cell viability (log2),[6],0.0371
same,cell viability (log2),[7],0.104
same,cell viability (log2),[8],0.0294
CC[C@@H](C)C(=O)O[C@H]1[C@H](O)[C@H]2[C@@H](CN3C[C@@H](C)CC[C@H]3[C@@]2(C)O)[C@@H]2C[C@]34O[C@]5(O)[C@@H](OC(=O)[C@@](C)(O)[C@@H](C)O)CC[C@@]3(C)[C@@H]5[C@@H](OC(C)=O)[C@@H](OC(C)=O)[C@H]4[C@@]21O,cell viability (log2),[1],0.0432
same,cell viability (log2),[2],0.0125
same,cell viability (log2),[3],0.068
same,cell viability (log2),[4],0.0811
CN1C2CC3CC1[C@H](O)C2O3 (some centres undefined),cell viability (log2),[1],0.0139
same,cell viability (log2),[2],-0.0209
same,cell viability (log2),[3],0.0278
same,cell viability (log2),[4],0.0758
NC(CF)(Cc1cnc[nH]1)C(=O)O (centres undefined),cell viability (log2),[5],0.186
same,cell viability (log2),[6],0.069
same,cell viability (log2),[7],0.162
same,cell viability (log2),[8],0.1
CC(=O)O[C@@H]1C[C@H]2C(C)(C)C(=O)C=C[C@]2(C)[C@H]2CC[C@]3(C)C(=CC(=O)O[C@H]3c3ccoc3)[C@@]21C,cell viability (log2),[1],0.03
same,cell viability (log2),[2],0.143
same,cell viability (log2),[3],0.0618
same,cell viability (log2),[4],0.0922
C=C(C)C(=O)/C(=C\C(=O)O)OC,cell viability (log2),[1],0.0761
same,cell viability (log2),[2],0.0593
same,cell viability (log2),[3],0.138
same,cell viability (log2),[4],0.0173
COP(=O)(OC)OC(Br)C(Cl)(Cl)Br (centres undefined),cell viability (log2),[1],0.05
same,cell viability (log2),[2],-0.000859
same,cell viability (log2),[3],0.0787
same,cell viability (log2),[4],0.115
COc1cc(OC)c(OC)cc1C=O,cell viability (log2),[1],0.0675
same,cell viability (log2),[2],0.0986
same,cell viability (log2),[3],0.037
same,cell viability (log2),[4],0.0609
CN[C@@H](C)[C@H](O)c1ccccc1,cell viability (log2),[1],0.0728
same,cell viability (log2),[2],0.0797
same,cell viability (log2),[5],0.178
same,cell viability (log2),[6],0.073
same,cell viability (log2),[3],0.233
same,cell viability (log2),[4],0.0725
same,cell viability (log2),[7],0.0371
same,cell viability (log2),[8],0.00703
O=C(O)c1cc[c]([Hg][Cl])cc1,cell viability (log2),[5],0.203
same,cell viability (log2),[6],0.0774
same,cell viability (log2),[7],-0.0791 (active)
same,cell viability (log2),[8],0.0559
COc1ccc(C(=O)O)cc1OC,cell viability (log2),[1],0.0171
same,cell viability (log2),[2],0.0588
same,cell viability (log2),[3],0.137
same,cell viability (log2),[4],-0.0498
NNCc1cccc(O)c1,cell viability (log2),[1],0.103
same,cell viability (log2),[2],0.0544
same,cell viability (log2),[5],0.129
same,cell viability (log2),[6],0.00623
same,cell viability (log2),[3],0.142
same,cell viability (log2),[4],0.142
same,cell viability (log2),[7],0.151
same,cell viability (log2),[8],0.0221
NC(Cc1cc(O)c(O)cc1O)C(=O)O (centres undefined),cell viability (log2),[5],0.0775
same,cell viability (log2),[6],0.133
same,cell viability (log2),[7],0.0832
same,cell viability (log2),[8],0.2
CC(=O)c1c(O)c(C)c(O)c(Cc2c(O)c3c(c(C(=O)/C=C/c4ccccc4)c2O)OC(C)(C)C=C3)c1O,cell viability (log2),"0.025 µM, library screen: screen1, EWS-FLI1 expression: high (no doxycycline)",0.0285
same,cell viability (log2),"0.025 µM, library screen: screen1, EWS-FLI1 expression: low (doxycycline-induced shRNA knockdown)",0.0263
same,cell viability (log2),[1],0.0889
same,cell viability (log2),[2],0.0306
same,cell viability (log2),[5],0.209
same,cell viability (log2),[6],0.109
same,cell viability (log2),[3],0.055
same,cell viability (log2),[4],-0.0112
same,cell viability (log2),[7],0.118
same,cell viability (log2),[8],0.156
same,cell viability (log2),"25 µM, library screen: screen1, EWS-FLI1 expression: high (no doxycycline)",-0.306 (active)
same,cell viability (log2),"25 µM, library screen: screen1, EWS-FLI1 expression: low (doxycycline-induced shRNA knockdown)",-0.0436
CC(N)Cc1c[nH]c2ccc(O)cc12 (centres undefined),cell viability (log2),[5],0.112
same,cell viability (log2),[6],0.067
same,cell viability (log2),[7],0.123
same,cell viability (log2),[8],0.0164
COc1ccc(C(c2ccc(OC)cc2)C(Cl)(Cl)Cl)cc1,cell viability (log2),[1],0.0772
same,cell viability (log2),[2],0.0568
same,cell viability (log2),[3],0.0994
same,cell viability (log2),[4],0.0877
ClC1=C(Cl)[C@]2(Cl)[C@H]3[C@H]([C@@H]4C=C[C@H]3C4)[C@@]1(Cl)C2(Cl)Cl,cell viability (log2),[1],0.211
same,cell viability (log2),[2],0.0643
same,cell viability (log2),[3],0.0733
same,cell viability (log2),[4],0.136
CCN(CC)C(=O)N[C@@H]1C[C@@H]2c3cccc4[nH]cc(c34)C[C@H]2N(C)C1,cell viability (log2),[5],0.108
same,cell viability (log2),[6],0.0251
same,cell viability (log2),[7],0.215
same,cell viability (log2),[8],-0.0279
CCCCSP(=O)(SCCCC)SCCCC,cell viability (log2),[1],-0.12 (active)
same,cell viability (log2),[2],0.121
same,cell viability (log2),[3],0.0791
same,cell viability (log2),[4],0.0846
CCCSP(=O)(OCC)SCCC,cell viability (log2),[1],0.112
same,cell viability (log2),[2],0.104
same,cell viability (log2),[3],0.0625
same,cell viability (log2),[4],0.0939
CC1=C[C@@H]2c3cccc4[nH]cc(c34)C[C@H]2N(C)C1,cell viability (log2),[5],0.126
same,cell viability (log2),[6],0.0939
same,cell viability (log2),[7],0.18
same,cell viability (log2),[8],0.0817
CCOP(=S)(OCC)SCSCC,cell viability (log2),[1],0.102
same,cell viability (log2),[2],-0.0178
same,cell viability (log2),[3],0.0726
same,cell viability (log2),[4],0.115
NC1CC1c1ccccc1 (centres undefined),cell viability (log2),[1],0.107
same,cell viability (log2),[2],0.128
same,cell viability (log2),[3],0.188
same,cell viability (log2),[4],0.0868
COc1ccc2c3c1O[C@H]1[C@@H](O)CCC4[C@@H](C2)N(C)CC[C@@]341 (some centres undefined),cell viability (log2),[1],0.0725
same,cell viability (log2),[2],0.0483
same,cell viability (log2),[3],0.0123
same,cell viability (log2),[4],0.128
C=CCN1CCC2(C)c3cc(O)ccc3CC1C2C (centres undefined),cell viability (log2),[5],0.143
same,cell viability (log2),[6],0.072
same,cell viability (log2),[7],0.0589
same,cell viability (log2),[8],0.0707
N#Cc1c(Cl)cccc1Cl,cell viability (log2),[1],0.126
same,cell viability (log2),[2],0.0183
same,cell viability (log2),[3],0.084
same,cell viability (log2),[4],0.0798
N#Cc1c(Cl)c(Cl)c(Cl)c(C#N)c1Cl,cell viability (log2),[1],-0.0732
same,cell viability (log2),[2],0.00425
same,cell viability (log2),[3],-0.219 (active)
same,cell viability (log2),[4],0.063
